Measured values: ChEMBL document CHEMBL3988442, “University of Dundee, Small-Polar-MMV Screening Library” (2021)
Out of some 69,000 compounds screened, about 950 (1.4%) showed an effect of 50% or more. Many of the other results were omitted from the sample, so strong results are more common in it than they were.

system: Mycobacterium tuberculosis; experiment: Cornell M. t heat shock assay; type: functional, organism-based; set-up: dose or concentration left out as unconfirmed; also: in the data most compounds retested in dose-response had high values

Going from `COc1ccc(CN(C)CC(O)COCc2ccccc2Cl)c(OC)c1.O=C(O)C(=O)O` (centres undefined) to `COCCn1c2c(ccc1=O)CC(NCc1cccnc1OC)CC2.O=C(O)C(F)(F)F.O=C(O)C(F)(F)F` (centres undefined), the “Percent Effect” value rises from 10.76% to 19.47%.

Going from `Cl.NC(=O)c1ccc(C2CCCNC2)nc1` (centres undefined) to `COc1ccc2nnc(C(=O)NC3CCCC3)nc2c1`, the “Percent Effect” value rises from 6.817% to 57.83%.

First: Cc1noc(C)c1C(=O)N1C[C@@H]2COC[C@]2(COc2ccccn2)C1.O=C(O)C(F)(F)F
Second: O=C(O)C(F)(F)F.O=C(c1ccsc1)N1C[C@H]2CCC[C@@]2(COCc2cccnc2)C1
The “Percent Effect” value of the first is lower: -29.95% for the first, -16.41% for the second.

First: Cc1ccc2nc(C3CCCN3Cc3scnc3C)[nH]c2c1 (centres undefined)
Second: Cc1ccc2nc(C3CCCN3Cc3csc(C)n3)[nH]c2c1 (centres undefined)
The “Percent Effect” value of the first is lower: 1.494% for the first, 87.71% for the second.

Going from `Cc1ccc2nc(C3CCCN3Cc3nnc(C)s3)[nH]c2c1` (centres undefined) to `Cc1ccc2nnc(C(=O)NCC3CCCC3)nc2c1`, the “Percent Effect” value rises from -8.638% to 103.3%.

First: Cn1cc(CN2C[C@@H]3COC[C@]3(C(=O)NCCc3ccccc3)C2)cn1.O=C(O)C(F)(F)F
Second: CCOCC1CN(Cc2cnn(C)c2)Cc2nn(CC3CC3)cc21.O=C(O)C(F)(F)F (centres undefined)
The “Percent Effect” value of the first is lower: -18.43% for the first, 2.131% for the second.

First: COCCC(C)NS(=O)(=O)c1ccc(C)c(N(C)C)c1 (centres undefined)
Second: Cc1cc(C)n(-c2ccc(NCCNS(=O)(=O)c3ccccc3)nn2)n1
The “Percent Effect” value of the first is lower: 1.91% for the first, 7.275% for the second.

First: CCN(CC)c1ncnc2c1CCN(C(=O)Cc1ccccn1)CC2.O=C(O)C(F)(F)F.O=C(O)C(F)(F)F
Second: Cc1noc(C)c1CN1CCn2cc(CNc3ccccn3)nc2C1.O=C(O)C(F)(F)F.O=C(O)C(F)(F)F
The “Percent Effect” value of the first is lower: -18.08% for the first, 4.3% for the second.

First: COCC1CN(c2ncc(F)cn2)Cc2cnn(C)c21.O=C(O)C(F)(F)F.O=C(O)C(F)(F)F (centres undefined)
Second: CCn1ncc2c1C(COC)CN(c1ncc(F)cn1)C2.O=C(O)C(F)(F)F.O=C(O)C(F)(F)F (centres undefined)
The “Percent Effect” value of the first is lower: 9.404% for the first, 55.18% for the second.

Compared with `CCn1ncc2c1C(COC)CN(Cc1ccc(F)cc1)C2.O=C(O)C(F)(F)F.O=C(O)C(F)(F)F` (centres undefined), `Cn1nnc2c1C(COCc1cccnc1)CN(Cc1ccoc1)C2.O=C(O)C(F)(F)F.O=C(O)C(F)(F)F` (centres undefined) is lower in “Percent Effect” value: -13.12% for the first, -46.31% for the second.

Going from `CCOCC1CN(Cc2ccco2)Cc2nccn2C1.O=C(O)C(F)(F)F` (centres undefined) to `Cn1nnc2c1CCN(Cc1nccs1)C2COCc1ccccc1.O=C(O)C(F)(F)F` (centres undefined), the “Percent Effect” value rises from -9.1% to 7.839%.

Compared with `CN(C)C(=O)CC1CC2(CCN(CC3CC3)CC2)c2cc(F)ccc21.O=C(O)C(F)(F)F` (centres undefined), `CN(C)C(=O)COC1COC2(CCN(CC3CCOCC3)CC2)C1.O=C(O)C(F)(F)F` (centres undefined) is higher in “Percent Effect” value: -15.82% for the first, -2.67% for the second.

First: CCn1nc(C)c(CNC(=O)c2nnc3ccc(OC)cc3n2)c1C
Second: CCn1nc(C)c(CNC(=O)c2nnc3ccc(Cl)cc3n2)c1C
The “Percent Effect” value of the first is lower: -6.041% for the first, 42.92% for the second.

Going from `COC(=O)C1CCN(C(=O)c2nnc3ccc(Cl)cc3n2)CC1` to `COC(=O)C1CCN(C(=O)c2nnc3ccc(C)cc3n2)CC1`, the “Percent Effect” value falls from 26.61% to 15.86%.

Compared with `CN1CCN(C(=O)c2nnc3ccc(Cl)cc3n2)CC1`, `O=C(NCC1CC1)c1nnc2ccc(Cl)cc2n1` is higher in “Percent Effect” value: 68.14% for the first, 102.8% for the second.

First: O=C(NC1CCCCC1)c1nnc2ccc(N3CCOCC3)cc2n1
Second: COc1ccc2nnc(C(=O)NCC3CCCC3)nc2c1
The “Percent Effect” value of the first is lower: 8.79% for the first, 44.72% for the second.

Going from `Cc1ccc(-n2nnc(C(=O)NCC3CCCCC3)n2)cc1` to `Cc1c(C(=O)NC2=NCCS2)cnn1-c1ccc(Cl)cc1`, the “Percent Effect” value rises from 10.71% to 22.26%.

Going from `O=C(NCC1CC1)Nc1cnc2cc(Cl)ccc2c1O` to `COCc1ccc(C(=O)N2CCC(c3cc4ncc(C)nc4[nH]3)C2)cc1` (centres undefined), the “Percent Effect” value rises from -11.98% to 6.722%.

Going from `CCCn1[nH]cc/c1=N\C(=O)CN1CCc2c(nc(C3CC3)n2C)C1` to `CCCOC1CCCN(Cc2nc(-c3ccc(F)cc3F)oc2C)C1` (centres undefined), the “Percent Effect” value falls from 7.757% to -26.76%.

Compared with `Cl.O=C(C1CCCCC1)N1C[C@H]2CNC[C@H]2C1`, `CN1C[C@@H]2CN(C(=O)C3CC=CC3)C[C@@H]2C1=O` is higher in “Percent Effect” value: -3.289% for the first, -1.029% for the second.

Going from `O=c1cc(CN2CC[C@H]3CC[C@@H](C2)N3)c2cccc3c2n1CCC3` to `N#Cc1cccc(CN2CC[C@@H]3[C@@H]2CC(=O)N3CCN2CCCC2)c1.O=C(O)C(F)(F)F.O=C(O)C(F)(F)F`, the “Percent Effect” value rises from -15.55% to -3.152%.

Going from `Cl.c1nc(N2CCOCC2)sc1-c1cncn1CCCN1CCCCC1` to `CCn1cncc1CN1CCN(CC2(c3ccc(C)cc3)CC2)CC1.Cl`, the “Percent Effect” value falls from -3.925% to -24.04%.

Going from `CC(C)NC(=O)c1ccc2c(c1)C1(CCN(C(C)C)CC1)C(=O)N2.O=C(O)C(F)(F)F` to `COCC(=O)NCc1cc(=O)n2c(n1)CN(C)CCC2.O=C(O)C(F)(F)F`, the “Percent Effect” value rises from -33.29% to 2.895%.

Compared with `Cc1ccc(O[C@@H]2C[C@H]3CN(Cc4nccn4C)CCN3C2)cc1.O=C(O)C(F)(F)F.O=C(O)C(F)(F)F`, `Cc1nc(CN2C(=O)CCC23CCN(Cc2ccoc2)CC3)cs1.O=C(O)C(F)(F)F.O=C(O)C(F)(F)F` is lower in “Percent Effect” value: -24.79% for the first, -26.87% for the second.

Going from `CC(C)NC(=O)CNC(=O)c1csc(Cc2ccccc2F)n1` to `Cc1csc(NCC(=O)c2c[nH]c3ccccc23)n1.I`, the “Percent Effect” value rises from -1.27% to 13.99%.

First: COCC1N(C(=O)N2CCOCC2)[C@H]2CC[C@]1(O)CC2 (some centres undefined)
Second: O=C(N1CCOCC1)N1C(CN2CCOCC2)[C@]2(O)CC[C@H]1CC2 (some centres undefined)
The “Percent Effect” value of the first is lower: -3.821% for the first, 2.205% for the second.

First: COc1ccc(-c2nc(CN3CCCC(OC)C3)c(C)o2)c(F)c1 (centres undefined)
Second: COCc1ncn(Cc2nc(-c3ccc(OC)cc3F)oc2C)n1
The “Percent Effect” value of the first is higher: 93.73% for the first, -9.071% for the second.

Compared with `Cl.Cl.O=C(NCc1cncc2c1CCN(C1CCOCC1)C2)c1ccno1`, `Cn1cc(-c2cnc(N3CCOCC3)nc2)cc1C(=O)NCCO.O=C(O)C(F)(F)F` is lower in “Percent Effect” value: 18.25% for the first, 10.75% for the second.

Going from `Br.Cc1cc(C)nc(NCCC(=O)NCCn2ccnc2C)n1` to `Cc1cc(C)n(CC(=O)NC(Cc2ccsc2)c2ccccn2)c(=O)n1.Cl` (centres undefined), the “Percent Effect” value rises from -9.93% to 93.95%.

Going from `Cc1nc(CN2CCC23CCN(Cc2ccoc2)CC3)cs1` to `Cc1nc(CN2CCC23CCN(Cc2ccco2)CC3)cs1`, the “Percent Effect” value falls from 94.23% to 77.77%.

Going from `Cc1nc(CN2CCC3(C2)CN(Cc2ccco2)C3)cs1` to `Cc1nc(CN2C(=O)CCC23CCN(Cc2ccco2)CC3)cs1`, the “Percent Effect” value falls from 18.48% to 5.099%.

Compared with `Cc1nc(CN2CCC23CCN(C(=O)c2ccco2)CC3)cs1`, `Cc1ccc(N2CCC3(CCN(C(=O)c4ccnnc4)CC3)CC2)nn1.O=C(O)C(F)(F)F` is lower in “Percent Effect” value: -3.59% for the first, -48.43% for the second.

Going from `O=C(N1CCCO1)[C@@]12CCO[C@@H]1CCN(Cc1ccc(F)cc1)C2.O=C(O)C(F)(F)F` to `CN(C)C(=O)c1nn(C)c2c1CN(Cc1ccc(F)cc1)C2.O=C(O)C(F)(F)F`, the “Percent Effect” value falls from -15.72% to -35.3%.

Going from `O=C(c1c[nH]c(=O)c(Cl)c1)N1C[C@@H]2CC[C@H](C1)N(CC1CCC1)C2` to `CCOCC1CN(C2CCCC2)Cc2cnn(CC3CCOCC3)c21.O=C(O)C(F)(F)F.O=C(O)C(F)(F)F` (centres undefined), the “Percent Effect” value rises from -23.49% to -13.36%.

First: COC1COC2(CCN(CC3CC3)CC2)C1.O=C(O)C(F)(F)F (centres undefined)
Second: CC(C)CN1CC[C@@H]2[C@H](CC1)N(S(C)(=O)=O)CCS2(=O)=O.O=C(O)C(F)(F)F
The “Percent Effect” value of the first is higher: -5.009% for the first, -8.964% for the second.

Compared with `Cc1cnc2cc(C3CCN(C(=O)c4ccncc4)CC3)[nH]c2n1`, `COCc1ccc(C(=O)N2CCC(c3cc4nccnc4[nH]3)CC2)cc1` is higher in “Percent Effect” value: 11.57% for the first, 64.38% for the second.

Compared with `COc1ccc(Cn2c(C3CCNCC3)cc3cccnc32)cc1.Cl`, `O=c1[nH]c2ccccc2cc1CN(Cc1ccccn1)CC1CCCO1` (centres undefined) is higher in “Percent Effect” value: 2.964% for the first, 51.43% for the second.

Compared with `CCOC(=O)CSc1nnc([C@@H](N)C(C)CC)o1.Cl` (some centres undefined), `Cc1cc(CCC(=O)Nc2nncs2)nc(C2CCCN2)n1.Cl` (centres undefined) is higher in “Percent Effect” value: -17.57% for the first, -11.36% for the second.

Going from `c1ccc(O[C@H]2C[C@@H]3CN(Cc4cnccn4)C[C@@H]3C2)cc1` to `c1ccc(CN(Cc2cccc3cnccc23)CC2CCCO2)nc1` (centres undefined), the “Percent Effect” value rises from -8.402% to 13.24%.

Compared with `Cc1ccc2cc(CN(C)Cc3ccccn3)c(=O)[nH]c2c1`, `Cc1csc(C(Cc2ccsc2)NC(=O)CN(C)Cc2ccccn2)n1.Cl` (centres undefined) is higher in “Percent Effect” value: -6.108% for the first, 82.59% for the second.

First: O=C(O)C(F)(F)F.O=C1CC[C@]2(CC[C@@H](NC(=O)NCc3cccnc3)CC2)N1
Second: Cc1csc(C(Cc2ccsc2)NC(=O)CN(C)Cc2cccnc2)n1.Cl (centres undefined)
The “Percent Effect” value of the first is higher: 2.106% for the first, -9.769% for the second.

First: O=C(Cn1cccnc1=O)NC(Cc1ccsc1)c1ccccn1 (centres undefined)
Second: Cc1csc(C(Cc2ccsc2)NC(=O)Cn2cccnc2=O)n1 (centres undefined)
The “Percent Effect” value of the first is higher: 17.67% for the first, -16.84% for the second.

Compared with `CN(CC(=O)NC(Cc1ccsc1)c1cccnc1)Cc1ccccn1.Cl` (centres undefined), `O=S(=O)(Cc1ccccc1)NCCNc1ccc(-n2cccc2)nn1` is higher in “Percent Effect” value: -24.9% for the first, -9.655% for the second.

First: Cc1oc(-c2ccccc2)nc1CC(=O)NC1=NCCS1
Second: Cc1oc(-c2ccccc2)nc1C(=O)NC1=NCCS1
The “Percent Effect” value of the first is lower: 20.62% for the first, 105.4% for the second.

First: Cc1oc(-c2ccc(Cl)cc2)nc1C(=O)NC1=NCCS1
Second: Cc1c(C(=O)NC2=NCCS2)cnn1-c1ccc(Br)cc1
The “Percent Effect” value of the first is higher: 105.8% for the first, 23.54% for the second.

First: Cc1cc(C(=O)NC2=NCCS2)c(C)n1-c1ccccn1
Second: Cc1ccc(C)c(S(=O)(=O)NCCNc2ccc(-n3cccc3)nn2)c1
The “Percent Effect” value of the first is lower: 4.567% for the first, 35.9% for the second.

Going from `Cc1c(CN2CCc3nc4sccc4c(=O)n3CC2)cnn1C.Cl` to `Cc1nsc(NCCNS(=O)(=O)c2ccccc2)n1`, the “Percent Effect” value rises from -11.07% to -4.682%.

Going from `O=S(=O)(NCCNc1ccc(-n2cccc2)nn1)c1cccs1` to `O=S(=O)(NCCNc1cc(-n2cccc2)ncn1)c1cccs1`, the “Percent Effect” value falls from 103.8% to 9.38%.

Going from `O=S(=O)(NCCNc1ccc(-n2cccn2)nn1)c1ccccc1` to `O=S(=O)(NCCNc1ccc(-n2cccc2)nn1)c1ccccc1`, the “Percent Effect” value falls from 101.1% to 100.9%.

With `O=S(=O)(NCCNc1cc(-n2cccn2)ncn1)c1cccs1` the “Percent Effect” value was -0.2009%.
